In PubChem BioAssay (NCI):
This is part of a sample that, as a whole, favours compounds with a hit. Of some 83,000 tested, about 20% had one in any assay.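 96-well plates, one dose, 48 hours. Percent growth reported; active if below 10.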 A number with no mark means an inactive call. Activity calls are given as the source filed them.

Key:
Experiment in all cases: NCI-60 one-dose screen, 48 h (100 = growth as untreated, 0 = no growth, -100 = all killed)
Conditions in all cases: 10 µM
[1] = system: T-47D breast
[2] = system: BT-549 breast
[3] = system: MDA-MB-435 melanoma
[4] = system: SW-620 colon
[5] = system: MCF7 breast
[6] = system: HCT-116 colon
[7] = system: HCC-2998 colon
[8] = system: KM12 colon

**Q.** Which results are given for `COc1ccc(-c2n/c(=C\c3c(O)[nH]c4ccccc34)cc3c2=Nc2ccccc2-3)cc1`?
**A.** growth [1]: 84.8%; growth [2]: 78.4%; growth [3]: 4.87% (active); growth [4]: -6.59% (active); growth [5]: -22% (active); growth [6]: -87.3% (active); growth [7]: 17.8%; growth [8]: 5.41% (active)

**Q.** How did the growth [1] turn out when `CCCCn1c(=O)[nH]c2c(c1=O)C(c1ccc(Cl)cc1)c1c([nH]c(=O)n(CCCC)c1=O)N2` was run?
**A.** Its growth is 73.3%.

**Q.** And the growth [2]?
**A.** Its growth is 100%.

**Q.** What about the growth [3] of the same molecule?
**A.** Its growth is 103%.

**Q.** And the growth [4]?
**A.** Its growth is 101%.

**Q.** What about the growth [5] of the same molecule?
**A.** Its growth is 88.2%.

**Q.** What about the growth [6] of the same molecule?
**A.** The growth was 96.6%.

**Q.** And the growth [7]?
**A.** Its growth is 103%.

**Q.** What about the growth [8] of the same molecule?
**A.** Its growth is 102%.

**Q.** Which growth [1] does the source give for `CCOC(=O)CSC(=S)SCC(=O)OCC` here?
**A.** The growth was 89.6%.

**Q.** And the growth [2]?
**A.** The growth was 106%.

**Q.** What about the growth [3] of the same molecule?
**A.** Its growth is 94.9%.

**Q.** What about the growth [4] of the same molecule?
**A.** The growth was 135%.

**Q.** And the growth [5]?
**A.** The growth was 88.7%.

**Q.** What about the growth [6] of the same molecule?
**A.** The growth was 99.1%.

**Q.** What about the growth [7] of the same molecule?
**A.** Its growth is 105%.

**Q.** And the growth [8]?
**A.** Its growth is 100%.

**Q.** For `COc1nc2c(c(=O)[nH]1)C(c1ccc(Oc3ccnc4cc(Cl)ccc34)c(OC)c1)C=C(c1cc(OC)c(OC)c(OC)c1)N2` (stereo not given), which growth [1] is on record?
**A.** The growth was 89.8%.

**Q.** And the growth [2]?
**A.** The growth was 91.7%.

**Q.** What about the growth [3] of the same molecule?
**A.** The growth was 111%.

**Q.** And the growth [4]?
**A.** The growth was 102%.

**Q.** And the growth [5]?
**A.** The growth was 102%.

**Q.** And the growth [6]?
**A.** The growth was 94%.

**Q.** And the growth [7]?
**A.** The growth was 97.6%.

**Q.** What about the growth [8] of the same molecule?
**A.** Its growth is 104%.

**Q.** With `CS(=O)(=O)Nc1ccc([N+](=O)[O-])cc1Oc1ccccc1` as the molecule, how does the growth [1] read?
**A.** Its growth is 84%.

**Q.** And the growth [2]?
**A.** The growth was 109%.

**Q.** What about the growth [3] of the same molecule?
**A.** Its growth is 101%.

**Q.** And the growth [4]?
**A.** The growth was 104%.

**Q.** What about the growth [5] of the same molecule?
**A.** The growth was 102%.

**Q.** And the growth [6]?
**A.** The growth was 100%.

**Q.** And the growth [7]?
**A.** Its growth is 93%.

**Q.** What about the growth [8] of the same molecule?
**A.** The growth was 94.5%.

**Q.** Which growth [1] does the source give for `c1ccc(COCC[P+](c2ccccc2)(c2ccccc2)c2ccccc2)cc1` here?
**A.** Its growth is 12%.

**Q.** What about the growth [2] of the same molecule?
**A.** The growth was 5.25% (active).

**Q.** What about the growth [3] of the same molecule?
**A.** Its growth is -0.102% (active).

**Q.** And the growth [4]?
**A.** Its growth is 14%.

**Q.** What about the growth [5] of the same molecule?
**A.** Its growth is 4.89% (active).

**Q.** What about the growth [6] of the same molecule?
**A.** The growth was 5.42% (active).

**Q.** What about the growth [7] of the same molecule?
**A.** The growth was 6.68% (active).

**Q.** And the growth [8]?
**A.** Its growth is 6.34% (active).

**Q.** What does the source list for `O=C(O)CCCCSCCCCC(=O)O`?
**A.** growth [1]: 86.7%; growth [2]: 110%; growth [3]: 107%; growth [4]: 111%; growth [5]: 97.5%; growth [6]: 108%; growth [7]: 106%; growth [8]: 110%

**Q.** Which results are given for `Cc1cc(C)c2nc(C)c(C)[n+]([O-])c2c1`?
**A.** growth [1]: 94.9%; growth [2]: 106%; growth [3]: 111%; growth [4]: 114%; growth [5]: 95.6%; growth [6]: 97.3%; growth [7]: 97.9%; growth [8]: 106%

**Q.** Which results are given for `CCc1ccc(-c2nnc(COc3ccc(-c4nc5ccc(C)cc5[nH]4)cc3OC)o2)cc1`?
**A.** growth [1]: 15%; growth [2]: 38.8%; growth [3]: 36.8%; growth [4]: 86.7%; growth [5]: 30.6%; growth [6]: 37.1%; growth [7]: 97.9%; growth [8]: 50.9%

**Q.** With `FC(F)(F)c1ccc(-c2nc(-c3nc4cc(Cl)c(Cl)cc4[nH]3)c3ccccn23)cc1` as the molecule, how does the growth [1] read?
**A.** Its growth is 61.6%.

**Q.** What about the growth [2] of the same molecule?
**A.** The growth was 88.2%.

**Q.** And the growth [3]?
**A.** The growth was 73.4%.

**Q.** And the growth [4]?
**A.** Its growth is 80%.

**Q.** And the growth [5]?
**A.** The growth was 48%.

**Q.** What about the growth [6] of the same molecule?
**A.** Its growth is 33.8%.

**Q.** What about the growth [7] of the same molecule?
**A.** The growth was 83%.

**Q.** And the growth [8]?
**A.** The growth was 52.8%.

**Q.** `Cc1cc(Cl)ccc1Nc1nc(C(F)(F)F)ccc1C(=O)N/N=C/c1ccccc1Cl` was tested. Which growth [1] did it give?
**A.** The growth was 22%.

**Q.** And the growth [2]?
**A.** Its growth is -12.1% (active).

**Q.** And the growth [3]?
**A.** Its growth is 16.4%.

**Q.** And the growth [4]?
**A.** Its growth is 19.9%.

**Q.** And the growth [5]?
**A.** Its growth is 16.2%.

**Q.** And the growth [6]?
**A.** The growth was 7.23% (active).

**Q.** And the growth [7]?
**A.** Its growth is 16.7%.

**Q.** And the growth [8]?
**A.** The growth was 14.8%.

**Q.** How did the growth [1] turn out when `Cc1nc2cc(-n3c(-c4ccc(F)cc4)nc4ccccc4c3=O)ccc2n1Cc1ccccc1` was run?
**A.** Its growth is -29% (active).

**Q.** And the growth [2]?
**A.** The growth was 2.3% (active).

**Q.** And the growth [3]?
**A.** Its growth is -32.6% (active).

**Q.** What about the growth [4] of the same molecule?
**A.** Its growth is 11.6%.

**Q.** And the growth [5]?
**A.** Its growth is -24.9% (active).

**Q.** What about the growth [6] of the same molecule?
**A.** The growth was -18.8% (active).

**Q.** What about the growth [7] of the same molecule?
**A.** The growth was 61.7%.

**Q.** What about the growth [8] of the same molecule?
**A.** The growth was 18.7%.

**Q.** How did the growth [1] turn out when `N#Cc1ncc(-c2cc(F)ccc2F)c(NC2CCCCCC2)n1` was run?
**A.** The growth was 69.5%.

**Q.** And the growth [2]?
**A.** Its growth is 76.2%.

**Q.** What about the growth [3] of the same molecule?
**A.** The growth was 93.6%.

**Q.** And the growth [4]?
**A.** Its growth is 96.1%.

**Q.** And the growth [5]?
**A.** Its growth is 82.3%.

**Q.** What about the growth [6] of the same molecule?
**A.** The growth was 85.6%.

**Q.** And the growth [7]?
**A.** Its growth is 82.3%.

**Q.** What about the growth [8] of the same molecule?
**A.** Its growth is 36.4%.

**Q.** Which growth [1] does the source give for `CCOC(=O)c1cc2c(n1Cc1cc(OC)cc(OC)c1)-c1oncc1CC2` here?
**A.** Its growth is 54.8%.

**Q.** What about the growth [2] of the same molecule?
**A.** The growth was 39.5%.

**Q.** What about the growth [3] of the same molecule?
**A.** Its growth is -37% (active).

**Q.** What about the growth [4] of the same molecule?
**A.** The growth was 34.9%.

**Q.** And the growth [5]?
**A.** The growth was 16.6%.

**Q.** What about the growth [6] of the same molecule?
**A.** Its growth is 14.2%.

**Q.** What about the growth [7] of the same molecule?
**A.** The growth was 19.4%.

**Q.** And the growth [8]?
**A.** Its growth is 19.5%.

**Q.** Which results are given for `COc1cc(C(c2c[nH]c3ccccc23)N2CCCC2)ccc1OCc1ccccc1` (stereo not given)?
**A.** growth [1]: 81.5%; growth [2]: -2.45% (active); growth [3]: 96.8%; growth [4]: 98.9%; growth [5]: 83.4%; growth [6]: 69%; growth [7]: 96.2%; growth [8]: 92.2%
